Assay outcomes deposited in PubChem by several laboratories.
eLon inh – inhibits E. coli Lon protease. inhibition, % at 7.94 µM. P0A9M0. purified E. coli Lon protease, fluorescence polarization. AID 602123. 360,000 compounds, 0.42% hits; in the data active = inhibition above about 13%, passing the limit was not always enough;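 also: 0% = enzyme with probe and DMSO and 100% = no enzyme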
EBV gp42 block – EBV gp42 inhibition. inhibition, % (tested at 21.74 µM). Q1HVG2. AID 1085. Fluorescence polarization binding assay, mP read-out. 220,000 compounds, 0.42% hits; in the data active = inhibition above about 50%
Target sequence (Q1HVG2 whole entry, looked up): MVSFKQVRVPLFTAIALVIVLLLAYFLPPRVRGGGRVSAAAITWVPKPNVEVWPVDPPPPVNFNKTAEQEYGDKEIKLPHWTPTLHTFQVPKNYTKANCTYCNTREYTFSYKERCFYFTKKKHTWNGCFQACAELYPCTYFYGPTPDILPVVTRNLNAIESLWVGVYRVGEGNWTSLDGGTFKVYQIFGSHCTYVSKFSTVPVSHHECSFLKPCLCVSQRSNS
BCLXL inh – inhibitors of human Bcl-xL; Q07817; 320,000 compounds, 0.7% hits; GST-Bcl-xL / FITC-Bim BH3 peptide fluorescence polarization; inhibition, % at 10.9 µM;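 active = inhibition above the mean of all tested compounds plus 3 SD, cutoff set per campaign, cut at about 30% in these data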;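 also: 0% = DMSO wells and 100% = unlabeled Bim-BH3 peptide competitor; inhibitors lower millipolarization by displacing the labeled peptide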
Target sequence (Q07817 whole entry, looked up): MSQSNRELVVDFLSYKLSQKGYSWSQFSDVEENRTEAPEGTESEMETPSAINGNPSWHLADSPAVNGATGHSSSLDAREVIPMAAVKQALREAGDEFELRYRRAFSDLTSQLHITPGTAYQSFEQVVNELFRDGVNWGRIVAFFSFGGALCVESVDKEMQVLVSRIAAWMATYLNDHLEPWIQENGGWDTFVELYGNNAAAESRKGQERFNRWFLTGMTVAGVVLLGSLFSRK
GLD-1 RNA inh – GLD-1-TGE RNA interaction inhibition (C. elegans). inhibition, % at 5.96 µM. purified GLD-1 + fluorescein TGE RNA, fluorescence polarization. Q17339. 320,000 compounds, 0.44% hits;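 active = percent inhibition above a per-plate cutoff, the plate mean of test compounds plus 3 SD, cut at about 30% in these data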;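 also: 0% = DMSO wells with GLD-1 and probe and 100% = wells lacking GLD-1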
MEX-5 binding – C. elegans MEX-5 TCR-2 RNA binding activity. Q9XUB2. MEX-5/FITC-TCR2 RNA binding, fluorescence polarization; hits give low values. activity score (negative = inhibition of binding), % at 10 µM. 300,000 compounds, 0.38% hits. AID 1832;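 active = inhibition past about -25% in most replicates, and total fluorescence under double the plate's negative control median, limit read from the data; inconclusive = replicates evenly split on the limit, or fluorescence at least double controls; inactive = too little inhibition in most replicates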;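 also: 0% = DMSO and -100% = 5 µM competing unlabeled TCR2 RNA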
E coli Lon conf – confirmation of E. coli Lon protease inhibitors; purified E. coli Lon, fluorescence polarization; AID 602230; shares compounds with eLon inh; 1,400 compounds, 31% hits; inhibition, % at 7.94 µM; in the data active = inhibition above about 16%;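 also: 0% = enzyme with probe and DMSO and 100% = no enzyme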
Starred values were filed as active, the others as inactive; ? = inconclusive; . = not tested or not shown; + = active, no number. Shown are actives, neighbours in structure and some others; about 1.3% of the full set was active somewhere.

SMILES	eLon inh	EBV gp42 block	BCLXL inh	GLD-1 RNA inh	MEX-5 binding	E coli Lon conf
COc1cc2ccc(=O)oc2cc1OCC(O)C(C)(C)O (configuration not stated)	-1	-17	1	9	-2	.
Cc1ccc(S(=O)(=O)N2C[C@H]3C(=O)C[C@@H](c4ccccc4)N(S(=O)(=O)c4ccc(C)cc4)[C@H]3C[C@H]2c2ccc(Cl)cc2)cc1	-9	.	.	.	.	.
COc1cccc2c1C(=O)c1ccc3ccccc3c1C2=O	5	-3	1	4	0	.
Cc1ccc(S(=O)(=O)NCc2ccncc2)cc1	-5	-8	2	8	0	.
O=S(=O)(c1ccccc1)N1CCN(Cc2ccccc2)c2ccccc21	34*	.	.	.	.	-1
CC(C)Cn1c(=O)c(C(=O)Nc2ccncc2)c(O)c2ccccc21	35*	.	10	-1	1	23*
COC(=O)CCC(=O)Nc1cccc([N+](=O)[O-])c1	-5	-21	-8	-4	-2	.
CC(=O)c1ccc2c(c1)C1C=CCC1C(C(=O)O)N2 (configuration not stated)	38*	-5	.	.	.	22*
CCOC(=O)C1CCN(CC(=O)Nc2cc(S(=O)(=O)N3CCCCC3)ccc2Cl)CC1	23*	.	.	.	.	3
Nc1ccc(-c2nc3ccc(N)cc3[nH]2)cc1	3	-9	3	8	-2	.
O=C1c2cccc3cccc(c23)C(=O)N1CCN1CCN(CC(O)COCc2ccc(Cl)cc2)CC1 (configuration not stated)	11	-11	6	3	-8	.
O=C(NC(=S)NNS(=O)(=O)c1ccccc1)c1ccccc1[N+](=O)[O-]	23*	4	9	0	-5	-48
COc1ccccc1N1N=C(C(=O)c2ccccc2)C2C(=O)N(c3ccc(Br)cc3)C(=O)C21 (configuration not stated)	0	17	-4	-5	?	.
COC(=O)N/N=C/c1ccc([N+](=O)[O-])s1	3	-3	3	1	0	.
Cn1c(-c2ccccc2)c(CCO)c2ccccc21	32*	10	6	3	-1	-7
Oc1ccc2c(c1)OCC1(O)Cc3cc(O)c(O)cc3C21 (configuration not stated)	+	.	.	.	.	+
C=CCN1C(=O)c2cccc3c(N4CCCCC4)ccc(c23)C1=O	114*	15	1	151*	?	-94
Cc1cc(Br)ccc1OCC(=O)NNC(=O)c1cnccn1	71*	-15	2	-4	-8	-7
O=C1CC(c2ccc(Cl)cc2)c2c(O)cc(O)cc2O1 (configuration not stated)	12	.	1	2	2	.
O=C(c1ccccc1)c1c2c(cc3sc4ccccc4[n+]13)-c1cccc3cccc-2c13	+	32	95*	55*	.	+
COc1cccc(OC)c1C(=O)Nc1sc2c(c1C(N)=O)CCN(Cc1ccccc1)C2	-20	.	0	3	-7	.
O=c1[nH]nc(-c2ccc(F)cc2)cc1Cc1ccccc1	32*	-5	3	9	-2	1
CCOC(=O)c1sc2nccc(OC)c2c1N=CN(C)C	-1	-10	7	11	-1	.
O=C(N/N=C/c1sc(N2CCOCC2)nc1-c1ccccc1)c1ccccc1F	.	-2	2	4	-1	.
Cc1c(NC(=O)c2cc(Br)ccc2Cl)cccc1-n1cnnn1	20*	.	.	1	.	-4
SMILES	eLon inh	EBV gp42 block	BCLXL inh	GLD-1 RNA inh	MEX-5 binding	E coli Lon conf
c1nc(SSc2ncnc3nc[nH]c23)c2[nH]cnc2n1	4	.	.	.	.	.
Cc1nnc(NC(=O)c2cc(-c3ccco3)nc3ccccc23)s1	-11	.	26	-4	-2	.
Cc1ccc2cc(/C=C(\C#N)C(N)=O)c(N3CCCCC3)nc2c1	-10	-12	4	-1	?	.
Oc1c(N=Nc2nn[nH]n2)ccc2ccccc12	48*	.	.	.	.	25*
CCCn1nnnc1NCc1ccc(C(C)C)cc1	4	.	12	3	-2	.
CN(CC(=O)Nc1ccccc1Cl)C(=O)c1ccc(COc2ccccc2)cc1	-3	.	-1	0	-1	.
CCOC(=O)c1ccc(CNC(=O)CSc2nc(NC(=O)c3ccccc3)c3c(C)c(C)oc3n2)cc1	17*	-6	-3	7	0	-4
CCCCCCC(=O)Oc1cccc(C2=CC(=O)CC(C)(C)C2=O)c1	-3	.	.	.	.	.
c1ccc(C2OC3c4cccc5cccc(c45)C3N2c2ccccc2)cc1 (configuration not stated)	56*	-14	10	8	1	2
COc1ccc(C(=Cc2ccccc2[N+](=O)[O-])C(=O)O)cc1	-12	.	.	.	.	.
CC(C)(C#N)NC(=O)C1CCCN1S(=O)(=O)c1ccc2ccccc2c1 (configuration not stated)	-5	.	3	3	0	.
COc1ccc(-c2csc(C(C)(O)c3ccc(F)c(F)c3)n2)cc1 (configuration not stated)	1	.	.	.	.	.
CCN(CC)c1ccc(/C=N/N2C(=O)c3ccccc3C2=O)c(O)c1	-5	-16	0	-8	-1	.
CN1/C(=C\C=N\NC(=O)c2cccnc2)C(C)(C)c2ccccc21	0	-20	6	7	-2	.
CN(C)c1ccc2nc3ccc(=O)cc-3sc2c1	40*	.	.	.	.	44*
CCCCCCCCN1C(=O)[C@H](CC(=O)NCCC(C)C)C[C@@]2(C(=O)OC)CCCCC=C12	6	.	.	.	.	.
CC1CCN(C(=O)COc2ccc(S(=O)(=O)N3CCOCC3)cc2)CC1	8	.	-7	3	0	.
COCc1cc(=O)n2[nH]cc(-c3ccsc3)c2n1	2	.	-1	0	-1	.
COC/C=C/C1=CC2=CC(=O)C(C)(OC(=O)c3cnc4ccccc4n3)C(=O)C2=CN1CCOC (configuration not stated)	29*	.	16	13	-1	8
Cn1nc(C(C)(C)C)cc1C(=O)N1CCCCC1c1cc(C(=O)NCc2cccnc2)no1 (configuration not stated)	3	.	.	.	.	.
COc1ccc(N)cc1-n1c(C)ccc1C	52*	-13	38*	11	-1	18*
Cc1ccc(NC(=O)COc2ccccc2C(N)=O)cc1S(=O)(=O)N1CCCCCC1	22*	.	-6	4	.	1
O=[N+]([O-])c1cccc(C(=S)N2CCN(c3ccc(F)cc3)CC2)c1	56*	15	38*	20	0	1
O=c1[nH]c2cc3c(cc2cc1CN(Cc1ccccc1)Cc1nnnn1Cc1ccco1)OCCO3	-34	-12	.	.	-1	.
COc1ccc(N2CCCC2)c(NC(=O)c2ccc([N+](=O)[O-])o2)c1	41*	.	76*	74*	-10	-10
Cc1cc(C)n2nc(C)c(-c3ccccc3)c2n1	22*	.	9	5	0	-14
